In all, about 340,000 compounds went through this assay and about 470 (0.14%) were called active.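 How the source made its calls: active means mean activation of 30% or more, with every replicate also reaching 30%; inconclusive means mean activation of 30% or more but some replicate falls short; inactive means the rest.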 What follows is part of a selection rich in actives, with near analogues and random picks from the rest.
Experiment: small molecules raising miR-122 sensor signal – cell-based, Huh7 psiCHECK-miR122, Renilla luciferase, single point, primary screen (AID 623901);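 further: 0% = median of neutral control wells and 100% = median of positive control wells; higher luciferase signal means stronger suppression of miR-122 activity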
Conditions: 48 h, at 12.5 µM, hits give high values

activation, inactive:
Cc1ccc(S(=O)(=O)Nc2ccc3ncccc3c2)cc1 -146%
C[C@H](CO)N1C[C@H](C)[C@@H](CN(C)CC2CCOCC2)Oc2ncc(C#Cc3ccc(F)cc3)cc2C1=O 4.08%
COCC(=O)N(C)C[C@@H]1Oc2ncc(C#Cc3ccccc3OC)cc2C(=O)N([C@@H](C)CO)C[C@H]1C 5.1%
C[C@@H]1CN([C@H](C)CO)C(=O)c2cc(C#CC3(O)CCCC3)cnc2O[C@H]1CN(C)Cc1ccncc1 -9.22%
C[C@@H]1CN([C@@H](C)CO)S(=O)(=O)c2ccc(-c3cccc(C(=O)N(C)C)c3)cc2O[C@@H]1CN(C)C(=O)Nc1ccccc1 -16.6%
O=S(=O)(N/N=C\c1cccn1-c1ccccc1)c1ccc2ccccc2c1 -97.9%
Cc1c(-c2ccccc2)cn2c1-c1ccc(C)n1CC2 -248%
C[C@H]1CN([C@@H](C)CO)C(=O)c2cc(C3=CCCCC3)cnc2O[C@@H]1CN(C)C(=O)c1ccc(F)cc1 -3.28%
C[C@H](O)C#Cc1ccc2c(c1)O[C@@H](CN(C)Cc1cncnc1)[C@H](C)CN([C@H](C)CO)S2(=O)=O 0.702%
CCC(=O)Nc1ccc2c(c1)OC[C@H](C)N(C(=O)c1ccncc1)C[C@H](C)[C@H](OC)CN(C)C2=O -2.72%
Cc1ccc(OCC(=O)Nc2cccc3c2CCCC3)cc1C -94.9%
CCCC#Cc1ccc2c(c1)O[C@@H](CN(C)C(=O)c1cccnc1)[C@H](C)CN([C@H](C)CO)S2(=O)=O -14.9%
COc1ccc(CNS(=O)(=O)c2cc(-c3cc(C)no3)ccc2C(C)C)cc1 -200%
COCC#Cc1cnc2c(c1)C(=O)N([C@@H](C)CO)C[C@H](C)[C@@H](CN(C)Cc1ccccc1)O2 -2.07%
C[C@H](CO)N1C[C@H](C)[C@H](CN(C)C(=O)Nc2ccc3c(c2)OCO3)Oc2ncc(C#Cc3cccc(F)c3)cc2C1=O 5.6%
C[C@H]1CN([C@@H](C)CO)C(=O)c2cc(Br)cnc2O[C@H]1CN(C)Cc1cccc(F)c1 -14.9%
CCCN(C)C[C@@H]1Oc2cc(C#CCc3ccccc3)ccc2S(=O)(=O)N([C@H](C)CO)C[C@@H]1C 7.02%
Cc1ccc(S(=O)(=O)NC2CCCCCC2)cc1 -106%
CCC(=O)N1C[C@H](C)[C@H](OC)CN(C)C(=O)c2ccc(NS(C)(=O)=O)cc2OC[C@H]1C 0.433%
O=C(/C=C(O)/C=C/c1ccc(O)cc1)/C=C/c1ccc(O)cc1 -140%
C[C@H](CO)N1C[C@H](C)[C@H](CN(C)Cc2ccncc2)Oc2ncc(C#Cc3cccc(F)c3)cc2C1=O -2.31%
CCC(=O)N1C[C@@H](C)[C@@H](OC)CN(C)C(=O)c2ccc(NC(=O)C3CCCCC3)cc2OC[C@H]1C -2.5%
COc1ccc(C(=O)Nc2ccccc2C(=O)N/N=C/c2ccccc2OC)cc1 -115%
O=C1c2ccccc2C2=Nc3ccccc3SC(c3ccccc3F)C12 (centres undefined) -162%
CO[C@H]1CN(C)C(=O)c2ccc(NC(=O)Nc3ccc(F)cc3)cc2OC[C@@H](C)NC[C@H]1C -0.877%
COCC(=O)Nc1ccc2c(c1)OC[C@H](C)NC[C@@H](C)[C@H](OC)CN(C)C2=O -4.6%
C[C@H](CO)N1C[C@H](C)[C@@H](CN(C)S(=O)(=O)c2ccccc2)Oc2ncc(C#Cc3ccccc3F)cc2C1=O 1.81%
O=C(CCc1ccc(S(=O)(=O)NC2CCCCC2)cc1)NCc1ccccc1 -101%
C[C@@H]1CN([C@@H](C)CO)S(=O)(=O)c2ccc(-c3ccc(C(=O)N(C)C)cc3)cc2O[C@@H]1CN(C)C(=O)Cc1ccccn1 -3.98%
CCCNC(=O)N(C)C[C@@H]1Oc2cc(-c3ccccc3)ccc2S(=O)(=O)N([C@H](C)CO)C[C@H]1C -13.1%
COc1ccc(C(=O)N2C[C@@H]3[C@H](c4ccccc42)[C@H](CO)N3Cc2ccc3c(c2)OCO3)cc1 -247%
COCCn1c(SCC(=O)c2[nH]c(C)c(C(C)=O)c2C)nc2ccccc2c1=O -272%
CC1CCCCC1NC(=O)/C(C#N)=C/C=C/c1ccccc1[N+](=O)[O-] (centres undefined) -102%
Cc1c(C)c(C)c(S(=O)(=O)NCCc2ccccn2)c(C)c1C -107%
C/C=C/c1cnc2c(c1)C(=O)N([C@H](C)CO)C[C@H](C)[C@@H](CN(C)CC1CCOCC1)O2 2.95%
COc1ccc(NC(=O)Nc2ccc3c(c2)OC[C@@H](C)NC[C@@H](C)[C@H](OC)CN(C)C3=O)cc1 3.26%
C[C@@H]1CN([C@@H](C)CO)C(=O)c2cc(C3=CCCCC3)cnc2O[C@H]1CN(C)CC1CCOCC1 -37.5%
Cc1ccc(S(=O)(=O)Nc2ccc3c(c2)CC(=O)N([C@@H](C)CO)C[C@H](C)[C@H](CN(C)Cc2ccc(C(=O)Nc4ccccc4N)cc2)O3)cc1 -252%
Cc1cc(C(C)(C)C)cc(S(=O)(=O)Nc2ccc(C(=O)O)cc2)c1C -165%
CCCNC(=O)N(C)C[C@@H]1Oc2ncc(C#Cc3ccccc3F)cc2C(=O)N([C@@H](C)CO)C[C@H]1C 13.1%
O=C(CN1CCOCC1)Nc1cc(Cl)ccc1Cl -101%
Cc1ccc(NS(=O)(=O)c2cc3c(cc2C)NC(=O)CO3)cc1 -92.7%
C[C@@H]1CN([C@H](C)CO)C(=O)c2cc(-c3cccc(C(=O)N(C)C)c3)cnc2O[C@H]1CN(C)S(=O)(=O)c1ccc(F)cc1 -4.18%
Cc1ccc(-c2ccc3c(c2)O[C@@H](CN(C)C(=O)NC(C)C)[C@@H](C)CN([C@H](C)CO)S3(=O)=O)cc1 -3.11%
CC(C)C#Cc1ccc2c(c1)O[C@H](CN(C)Cc1ccccn1)[C@H](C)CN([C@H](C)CO)S2(=O)=O -14.1%
COCC(=O)Nc1ccc2c(c1)OC[C@H](C)NC[C@H](C)[C@H](OC)CN(C)C2=O -0.878%
CO[C@@H]1CN(C)C(=O)c2cc(NC(=O)C3CCOCC3)ccc2OC[C@H](C)N(C)C[C@H]1C 0.196%
CO[C@H]1CN(C)C(=O)c2cc(NS(=O)(=O)c3ccccc3)ccc2OC[C@H](C)N(C)C[C@@H]1C -1.29%
CCOC(=O)c1c(C)[nH]c(C)c1S(=O)(=O)NCCCc1ccco1 -128%
C[C@H](O)C#Cc1ccc2c(c1)O[C@H](CN(C)Cc1cccnc1)[C@@H](C)CN([C@H](C)CO)S2(=O)=O -6.12%
COCC#Cc1ccc2c(c1)O[C@@H](CN(C)C(C)=O)[C@H](C)CN([C@H](C)CO)S2(=O)=O 5.04%
COCC(=O)N(C)C[C@@H]1Oc2cc(C#CC3CC3)ccc2S(=O)(=O)N([C@H](C)CO)C[C@H]1C 3.88%
CSc1ccc(S(=O)(=O)NC2CCCCC2)cc1 -102%
CCC(=O)N(C)C[C@H]1Oc2cc(-c3cccc(C#N)c3)ccc2S(=O)(=O)N([C@@H](C)CO)C[C@@H]1C -7.09%
COCC#Cc1cnc2c(c1)C(=O)N([C@@H](C)CO)C[C@@H](C)[C@H](CN(C)C(=O)C1CCOCC1)O2 -0.849%
C[C@H]1CN([C@@H](C)CO)S(=O)(=O)c2ccc(Br)cc2O[C@H]1CN(C)Cc1ccccn1 4.93%
CCC(=O)N(C)C[C@H]1Oc2ncc(C#C[C@@H](C)O)cc2C(=O)N([C@@H](C)CO)C[C@H]1C 2.8%
COc1ccc(C)cc1S(=O)(=O)NC1CCCCC1 -375%
CCC(=O)Nc1ccc2c(c1)C(=O)N(C)C[C@@H](OC)[C@@H](C)CN(Cc1ccccc1OC)[C@H](C)CO2 -2.97%

activation, active:
C[C@@H]1CN([C@H](C)CO)S(=O)(=O)c2ccc(C#CC3(O)CCCC3)cc2O[C@@H]1CN(C)C(=O)c1cccnc1 44%
COc1ccc(/C=C/C(=O)Nc2ccc(C34CC5CC(CC(O)(C5)C3)C4)cc2)cc1OC 56.9%
COc1cccc2sc(N(CCCN(C)C)C(=O)C(c3ccccc3)c3ccccc3)nc12 74.2%
COc1ccc(CN2CCOC2=O)cc1OC 44.5%
O=c1c(-c2ccccc2)coc2c(CN3CCOCC3)c(O)ccc12 35.8%
CSc1nc(-c2ccccc2)nc(C(Cl)Cl)n1 42%
O=C(CNCCC1=CCCCC1)Nc1ccccc1N1CCCCCC1 76.7%
CN1C[C@@H]2[C@H](c3ccccc31)[C@@H](CO)N2C(=O)Nc1ccccc1 41.7%
COc1ccc(C#Cc2ccc([C@H]3[C@@H](CO)N4CCCCN(C(=O)Nc5ccccc5)C[C@H]34)cc2)cc1 35.5%
CNC(=O)C[C@@H]1CC[C@H]2[C@H](COc3ccc(NC(=O)c4cccc(OC)c4)cc3C(=O)N2C)O1 50%

Reference: PubChem BioAssay AID623901 (Broad Institute, 2012)
